Here are results for three molecules from PubChem BioAssay (EPA / NIEHS).

A short description of experiment [1]: ACEA_ER_80hr: ACEA Biosciences xCELLigence Real-Time Cell Analysis on Estrogen Receptor Agonism for Proliferation (AID 2282667; active means hit-call score of the fitted dose curve at least 0.9, where 1 is the maximum). The conditions noted are these: T47D proliferation, impedance (xCELLigence), 80 h. A digest of the protocol: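 Real-time electrical impedance tracked growth of the human breast line T47D, with the 80 h post-dosing value used. Dosing spanned eight 1:4 steps down from a 100 uM final top concentration, run in duplicate.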

Experiment [2] in a line: ATG_CRE_CIS: Attagene CIS-FACTORIAL HepG2 Assay for human cAMP Responsive Element (CRE) binding protein 3 (AID 2282926). As to conditions: HepG2 CRE cis-reporter, Attagene multiplexed mRNA; actives raise or lower the signal. The method, boiled down: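 Assay format: transient reporter transfection of HepG2, 24 h treatment, total RNA isolation with DNase I step. Reporter abundance read by fluorescence after PCR and capillary separation; DMSO-normalised gain or loss fitting.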

Experiment [3] deals with CCAAT/enhancer-binding protein beta (Homo sapiens) (UniProt P17676). Kind of experiment: ATG_C_EBP_CIS: Attagene CIS-FACTORIAL HepG2 Assay for human CCAAT/Enhancer Binding Protein (C/EBP) beta (AID 2282927). The conditions noted are these: HepG2 Attagene cis-factorial transcription factor reporter; actives raise or lower the signal. The method, boiled down:
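HepG2 transiently transfected with multiplexed reporter units under cis-regulatory promoters reporting endogenous C/EBPb activity. After 24 h exposure, reporter mRNA assayed by RT-PCR, fluorescent labelling, HpaI digestion and capillary electrophoresis; bidirectional fitting versus DMSO.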

Experiment [4] is described as follows: ATG_CMV_CIS: Attagene CIS-FACTORIAL HepG2 Assay for human CMV (Internal Marker) (AID 2282928).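 Further: endpoint acts as a background internal control marker rather than a target.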 The conditions noted are these: HepG2 CMV promoter reporter, transcription factor profiling; actives raise or lower the signal. The method, boiled down: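 Reporter transcripts from transfected HepG2 cells are isolated after 24 h of chemical dosing, reverse-transcribed and amplified. Fragments labeled with 6-FAM are cut with HpaI and quantified by capillary electrophoresis; DMSO defines baseline.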

Experiment [5] in a line: ATG_DR4_LXR_CIS: Attagene CIS-FACTORIAL HepG2 Assay for human Liver X Receptor (LXR), DR4 submotif (AID 2282929). As to conditions: HepG2 Attagene DR4 cis-reporter, mRNA transcription; actives raise or lower the signal. A digest of the protocol: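 HepG2, transient MRTU transfection, cis-element (DR4) promoter; 24 h compound exposure; total RNA → oligo(dT) RT → PCR → 6-FAM primer extension → HpaI cut → CE. Gain/loss vs DMSO, bidirectional fit.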

The target of experiment [6] is Aryl hydrocarbon receptor (Homo sapiens) (UniProt P35869). Kind of experiment: ATG_Ahr_CIS: Attagene CIS-FACTORIAL HepG2 Assay for human Aryl Hydrocarbon Receptor (Ahr) (AID 2282930). The conditions noted are these: HepG2 AhR cis-factorial reporter transcription; actives raise or lower the signal. A digest of the protocol:
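HepG2 cells transiently transfected with cis-element-driven multiplexed reporter units; endogenous AhR activity read as reporter mRNA 24 h after dosing, via RT-PCR, 6-FAM labelling, HpaI digestion and capillary electrophoresis. Bidirectional fit relative to DMSO.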

Experiment [7] in a line: ATG_AP_1_CIS: Attagene CIS-FACTORIAL HepG2 Assay for human Activator Protein 1 (AP-1) (AID 2282931). The conditions noted are these: HepG2 Attagene cis-factorial AP-1 reporter mRNA; actives raise or lower the signal. The method, boiled down:
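Transient MRTU transfection of HepG2 → 24 h chemical treatment → RNA isolation, RT-PCR, 6-FAM labelling, HpaI digest → capillary electrophoresis. Fit: bidirectional, DMSO negative control.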

The nature of experiment [8]: ATG_AP_2_CIS: Attagene CIS-FACTORIAL HepG2 Assay for human Activator Protein 2 (AP-2) (AID 2282932). As to conditions: HepG2 AP-2 cis-reporter, Attagene transcription factor profiling; actives raise or lower the signal. A digest of the protocol: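 Read-out: fluorescent reporter mRNA via RT-PCR and capillary electrophoresis, 24 h post-dose in transiently transfected HepG2. Endogenous factors drive cis-promoter reporters; gain or loss of signal fitted bidirectionally against DMSO.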

Experiment [9] in a line: ATG_BRE_CIS: Attagene CIS-FACTORIAL HepG2 Assay for human Bone Morphogenetic Protein (BMP) Response Element (BRE) (AID 2282933). As to conditions: HepG2 BMP response element reporter, Attagene transcription factor profiling; actives raise or lower the signal. A digest of the protocol: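 Endogenous transcription factor activity read in transiently transfected HepG2 cells after 24 h chemical exposure. Bidirectional curve fitting against DMSO; readout is reporter transcript level by RT-PCR with capillary electrophoresis of labelled products.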

In experiment [10] the target is Retinoic acid receptor alpha (Homo sapiens) (UniProt P10276). Kind of experiment: ATG_DR5_RAR_CIS: Attagene CIS-FACTORIAL HepG2 Assay for human Retinoic Acid Receptor Alpha (RARE), DR5 submotif (AID 2282934). The conditions noted are these: HepG2 Attagene cis-factorial RARE DR5 reporter, mRNA; actives raise or lower the signal. A digest of the protocol:
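HepG2 cells transiently transfected with multiplexed reporter units; DR5 cis-element drives reporter through endogenous transcription factors. After 24 h dosing, reporter mRNA quantified by RT-PCR, fluorescent labeling, HpaI digestion and capillary electrophoresis; bidirectional fitting versus DMSO.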

Experiment [11] has as its target Transcription factor E2F1 (Homo sapiens) (UniProt Q01094). Kind of experiment: ATG_E2F_CIS: Attagene CIS-FACTORIAL HepG2 Assay for human E2F Transcription Factor 1 (AID 2282935). As to conditions: HepG2 Attagene cis-reporter, E2F reporter RNA transcripts; actives raise or lower the signal. The method, boiled down:
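Transient MRTU transfection of HepG2; 24 h compound exposure; RNA → oligo(dT) RT → PCR → FAM label → HpaI cut → CE fluorescence. Gain/loss of signal fit against DMSO.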

The nature of experiment [12]: ATG_E_Box_CIS: Attagene CIS-FACTORIAL HepG2 Assay for human Enhancer Box (E-box) (AID 2282936). The conditions noted are these: HepG2 E-box cis-reporter transcription, actives raise or lower the signal. A digest of the protocol:
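Transiently transfected HepG2, endogenous TF-driven reporters, 24 h dosing. Readout: RT-PCR plus capillary electrophoresis of fluorescent reporter fragments. Gain or loss of signal fitted bidirectionally against DMSO baseline.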

A short description of experiment [13]: ATG_M_61_CIS: Attagene CIS-FACTORIAL HepG2 Assay for M61 Transcription Factor (Internal Marker) (AID 2282937). The conditions noted are these: HepG2 Attagene CIS-FACTORIAL M61 internal marker reporter; actives raise or lower the signal. The method, boiled down: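 Human liver HepG2, transient MRTU transfection (cis promoter elements), 24 h compound. Total RNA → oligo(dT) RT → PCR → FAM label → HpaI → CE. Internal background marker; bidirectional fitting, DMSO = baseline.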

The nature of experiment [14]: ATG_EGR_CIS: Attagene CIS-FACTORIAL HepG2 Assay for human Early Growth Response 1 (EGR1) (AID 2282938). The conditions noted are these: HepG2 Attagene CIS-FACTORIAL EGR reporter mRNA; actives raise or lower the signal. The method, boiled down:
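Transient transfection of human HepG2 with multiple cis-regulated reporter units, chemical exposure 24 h, total RNA isolated. Reverse transcription, PCR, fluorescent labelling and capillary electrophoresis quantify reporter transcripts; activity fitted bidirectionally against DMSO.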

A short description of experiment [15]: ATG_M_19_CIS: Attagene CIS-FACTORIAL HepG2 Assay for M19 Transcription Factor (Internal Marker) (AID 2282939). As to conditions: HepG2 Attagene CIS-FACTORIAL M19 internal marker reporter; actives raise or lower the signal. The method, boiled down:
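Internal marker readout, fitted in both directions against DMSO, from HepG2 cells carrying transfected cis-element reporter constructs; RT-PCR and capillary electrophoresis of reporter mRNA after 24 h exposure.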

Experiment [16] is described as follows: ATG_ERE_CIS: Attagene CIS-FACTORIAL HepG2 Assay for Estrogen Response Element (ERE) (AID 2282940). As to conditions: HepG2 ERE cis-reporter, Attagene RNA transcript; actives raise or lower the signal. The method, boiled down:
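After 24 h compound treatment, RNA from transfected HepG2 cells was reverse-transcribed, reporter cDNA PCR-amplified, FAM-labelled, HpaI-cut and resolved by capillary electrophoresis. ERE-driven cis reporter transcripts reflect endogenous factors; gain or loss scored against DMSO.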

Experiment [17] in a line: ATG_Ets_CIS: Attagene CIS-FACTORIAL HepG2 Assay for human Erythroblast Transformation Specific (ETS) (AID 2282941). As to conditions: HepG2 ETS cis-reporter transcription, actives raise or lower the signal. A digest of the protocol: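 Bidirectional fit versus DMSO of reporter mRNA signal, detected by RT-PCR and capillary electrophoresis in HepG2 cells transiently transfected with cis-element reporters and dosed 24 h.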

The target in experiment [18] is Hepatocyte nuclear factor 3-beta (Homo sapiens) (UniProt Q9Y261). Kind of experiment: ATG_FoxA2_CIS: Attagene CIS-FACTORIAL HepG2 Assay for human Forkhead box A2 (FOXA2) (AID 2282942). The conditions noted are these: HepG2 cis-reporter transcription factor activity, 24 h; actives raise or lower the signal. A digest of the protocol:
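Transient MRTU transfection of HepG2 liver cells; 24 h treatment; total RNA → oligo(dT) RT → PCR → FAM primer extension → HpaI cut → CE. Bidirectional fit vs DMSO.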

Experiment [19] in a line: ATG_FoxO_CIS: Attagene CIS-FACTORIAL HepG2 Assay for human Forkhead box O (FoxO) (AID 2282943). The conditions noted are these: HepG2 Attagene cis-reporter, FoxO element, mRNA; actives raise or lower the signal. The method, boiled down:
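HepG2 cells transiently transfected with cis-element-driven reporter units report endogenous FoxO activity. After 24 h chemical exposure, reporter mRNA quantified by RT-PCR, fluorescent labeling, HpaI digestion and capillary electrophoresis; bidirectional fit versus DMSO.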

Experiment [20] is described as follows: ATG_GATA_CIS: Attagene CIS-FACTORIAL HepG2 Assay for human GATA Binding Protein (AID 2282944). The conditions noted are these: HepG2 GATA cis-element reporter, Attagene multiplex mRNA; actives raise or lower the signal. The method, boiled down:
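Reporter transcripts from a GATA cis-regulated unit, among multiplexed reporters in transfected HepG2 cells, were measured by RT-PCR with capillary electrophoresis after 24 h dosing. Induction or loss scored relative to DMSO.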

Results filed as inconclusive are left out. Activity calls are given as the source filed them. How the source made its calls, unless noted: active means hit-call score of the fitted dose curve at least 0.9, where 1 is the maximum; inactive means score below 0.9.

Hepatocyte nuclear factor 3-beta (Homo sapiens), sequence (Q9Y261 whole entry, looked up): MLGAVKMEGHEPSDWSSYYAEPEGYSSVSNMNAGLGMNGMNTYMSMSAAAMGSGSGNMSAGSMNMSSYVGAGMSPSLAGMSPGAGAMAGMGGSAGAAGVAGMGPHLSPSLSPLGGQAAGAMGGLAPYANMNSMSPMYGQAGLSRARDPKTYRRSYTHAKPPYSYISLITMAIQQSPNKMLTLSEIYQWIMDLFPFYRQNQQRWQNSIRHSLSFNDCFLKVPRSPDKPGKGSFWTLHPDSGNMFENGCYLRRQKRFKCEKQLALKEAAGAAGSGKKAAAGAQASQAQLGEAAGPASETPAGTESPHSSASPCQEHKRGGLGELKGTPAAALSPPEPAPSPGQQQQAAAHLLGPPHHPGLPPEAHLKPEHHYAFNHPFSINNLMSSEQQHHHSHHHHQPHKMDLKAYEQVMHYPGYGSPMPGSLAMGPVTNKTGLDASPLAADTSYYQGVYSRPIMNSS
CCAAT/enhancer-binding protein beta (Homo sapiens), sequence (P17676 whole entry, looked up): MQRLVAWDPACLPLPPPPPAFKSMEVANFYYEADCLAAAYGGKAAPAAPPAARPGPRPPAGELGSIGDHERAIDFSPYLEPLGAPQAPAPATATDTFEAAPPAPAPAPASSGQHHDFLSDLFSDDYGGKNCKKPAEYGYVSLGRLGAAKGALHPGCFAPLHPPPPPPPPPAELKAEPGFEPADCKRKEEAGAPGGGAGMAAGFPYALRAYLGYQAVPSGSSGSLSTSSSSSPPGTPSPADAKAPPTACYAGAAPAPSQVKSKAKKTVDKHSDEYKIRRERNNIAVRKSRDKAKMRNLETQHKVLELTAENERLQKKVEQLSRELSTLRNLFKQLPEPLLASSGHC
Transcription factor E2F1 (Homo sapiens), sequence (Q01094 whole entry, looked up): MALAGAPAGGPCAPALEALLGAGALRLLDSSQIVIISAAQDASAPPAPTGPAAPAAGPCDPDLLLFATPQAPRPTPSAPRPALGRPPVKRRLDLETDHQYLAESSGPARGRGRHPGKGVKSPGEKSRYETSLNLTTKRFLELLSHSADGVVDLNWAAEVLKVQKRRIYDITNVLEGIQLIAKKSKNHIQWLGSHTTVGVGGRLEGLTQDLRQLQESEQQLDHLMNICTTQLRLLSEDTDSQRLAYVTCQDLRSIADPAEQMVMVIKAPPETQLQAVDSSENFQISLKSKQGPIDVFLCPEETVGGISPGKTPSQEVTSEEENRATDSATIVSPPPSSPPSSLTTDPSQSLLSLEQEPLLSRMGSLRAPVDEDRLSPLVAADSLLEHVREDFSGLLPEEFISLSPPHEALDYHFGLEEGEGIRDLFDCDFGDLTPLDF
Aryl hydrocarbon receptor (Homo sapiens), sequence (P35869 whole entry, looked up): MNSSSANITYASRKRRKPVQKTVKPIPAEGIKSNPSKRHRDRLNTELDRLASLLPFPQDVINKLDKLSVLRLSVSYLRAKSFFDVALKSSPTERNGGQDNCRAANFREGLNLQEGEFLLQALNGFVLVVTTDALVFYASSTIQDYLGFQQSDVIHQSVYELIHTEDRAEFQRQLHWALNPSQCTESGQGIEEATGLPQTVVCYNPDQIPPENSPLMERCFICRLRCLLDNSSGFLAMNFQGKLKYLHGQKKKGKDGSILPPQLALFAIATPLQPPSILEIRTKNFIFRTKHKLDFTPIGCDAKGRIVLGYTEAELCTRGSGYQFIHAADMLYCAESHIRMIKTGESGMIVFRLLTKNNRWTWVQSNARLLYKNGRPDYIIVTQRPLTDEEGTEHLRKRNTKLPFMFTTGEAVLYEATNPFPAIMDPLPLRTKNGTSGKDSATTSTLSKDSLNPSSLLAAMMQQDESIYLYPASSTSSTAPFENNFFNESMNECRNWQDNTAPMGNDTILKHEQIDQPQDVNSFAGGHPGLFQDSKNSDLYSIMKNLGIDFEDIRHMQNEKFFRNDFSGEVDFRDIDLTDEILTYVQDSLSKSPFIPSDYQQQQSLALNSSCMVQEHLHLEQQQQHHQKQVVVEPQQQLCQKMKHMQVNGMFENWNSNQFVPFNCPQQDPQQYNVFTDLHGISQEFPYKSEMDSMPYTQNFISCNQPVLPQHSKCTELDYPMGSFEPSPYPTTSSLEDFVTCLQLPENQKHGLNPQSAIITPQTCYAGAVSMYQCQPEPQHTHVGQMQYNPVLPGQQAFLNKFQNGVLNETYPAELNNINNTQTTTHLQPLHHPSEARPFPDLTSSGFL
Retinoic acid receptor alpha (Homo sapiens), sequence (P10276 whole entry, looked up): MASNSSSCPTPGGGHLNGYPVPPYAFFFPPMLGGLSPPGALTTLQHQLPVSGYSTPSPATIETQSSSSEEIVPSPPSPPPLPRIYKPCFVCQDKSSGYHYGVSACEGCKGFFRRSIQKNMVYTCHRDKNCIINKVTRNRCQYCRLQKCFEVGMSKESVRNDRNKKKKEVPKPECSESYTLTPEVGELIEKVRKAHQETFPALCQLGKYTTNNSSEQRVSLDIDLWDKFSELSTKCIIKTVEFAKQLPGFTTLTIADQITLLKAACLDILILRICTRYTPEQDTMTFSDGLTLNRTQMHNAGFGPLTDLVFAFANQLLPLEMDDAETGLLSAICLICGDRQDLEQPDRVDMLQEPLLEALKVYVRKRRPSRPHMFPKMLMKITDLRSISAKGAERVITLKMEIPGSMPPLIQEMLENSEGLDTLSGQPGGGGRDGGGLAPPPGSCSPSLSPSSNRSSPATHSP

What is called AC50 is the concentration giving half of the maximal activity seen. On to `O=C(Cl)C(F)(F)C(F)(F)C(F)(F)C(F)(F)C(F)(F)C(F)(F)F`, for which the call in experiment [1], in experiment [2], in experiment [3], in experiment [4], in experiment [5] and in experiment [6] was inactive. Further, the outcome in [8], in experiment [9], in experiment [10], in [11], in experiment [12] and in [13] was inactive. The molecule was classed as inactive in experiment [14], in experiment [15], in experiment [16], in [17], in experiment [18] and in [19]. Besides, the molecule was classed as inactive in experiment [20]. Also, in [7], the AC50 was 159 µM (active).
In the case of `CCN(CC)c1ccc(C=O)c(O)c1`, the call in experiment [1], in experiment [2], in experiment [3], in [4], in [6] and in [7] was inactive. Further, the molecule was called inactive in experiment [8], in experiment [9], in experiment [10], in [11], in experiment [12] and in [13]. The call in [14], in [15], in experiment [16], in experiment [17], in experiment [18] and in [19] was inactive. Moreover, in [20], the call was inactive.
In the case of `Cc1ccc([N+](=O)[O-])c(C)c1`, the AC50 in [1] was 22.4 µM (active). The outcome in experiment [2], in [3], in experiment [4], in [5], in [6] and in experiment [7] was inactive. In addition, the outcome in experiment [8], in [9], in experiment [10], in [11], in experiment [12] and in experiment [13] was inactive. For the same molecule, the call in [14], in [15], in experiment [16], in experiment [17], in experiment [18] and in experiment [19] was inactive. Moreover, the outcome in experiment [20] was inactive.
